The source of these data is PubChem BioAssay.

Activity calls are given as the source filed them.

A short description of assay [1]: optical density shifts of acrAB sulA E. coli – strain DRC41, OD650, 48 h, E. coli filamentation inducer project, primary screen (AID 1152).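 Note: E. coli MC1000 strain DRC41 lacking acrAB efflux pump and sulA.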 Particulars: higher = more signal, called active from +8 up or from −8 down.
A short description of assay [2]: probe aLefty1 binding on compound microarray – biochemical, small-molecule microarray, 635/667 nm fluorescence, primary screen (AID 1153).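 Note: score merges spot fluorescence with signal-to-noise ratio from the scanned slide images.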 Particulars: higher = more signal.
A short description of assay [3]: plasmodial surface anion channel blockers, osmotic lysis – cell-based, P. falciparum Indochina, OD700, 1 h, primary screen (AID 1154). Particulars: P. falciparum Indochina infected RBC osmotic lysis, higher = more signal, called active from +8 up or from −8 down.
Assay [4] in a line: plasmodial surface anion channel blockers, osmotic lysis – cell-based, P. falciparum Indochina, OD700, 2 h, primary screen (AID 1155).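 Note: lysis reports solute entry through the parasite surface anion channel PSAC.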 Particulars: P. falciparum Indochina infected erythrocytes, higher = more signal, called active from +8 up or from −8 down.
Assay [5] can be described thus: changes in parasitized red cell lysis, either direction – P. falciparum Indochina, OD700, 3 h, PSAC antagonist project, primary screen (AID 1156). Particulars: P. falciparum-infected erythrocytes, osmotic lysis, higher = more signal, called active from +8 up or from −8 down.
A short description of assay [6]: plasmodial surface anion channel blockers, osmotic lysis – cell-based, P. falciparum Indochina, OD700, 18 h, primary screen (AID 1157). Particulars: P. falciparum Indochina infected erythrocytes, osmotic lysis OD700, 18 h; higher = more signal, called active from +8 up or from −8 down.
Assay [7] can be described thus: S6 kinase pathway phospho-S6 level changes – cell-based, A549, cytoblot, luminescence, serum-stimulated, primary screen (AID 1158).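 Note: serum-stimulated A549 lung adenocarcinoma cells; signal is phosphorylated S6 detected by cytoblot immunostaining with HRP secondary.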 Particulars: 5 h, higher = more signal.
Assay [8] addresses NADPH oxidase 2 (Homo sapiens) (UniProt P04839). The assay is described as follows: compounds shifting NOX2 Amplex Red fluorescence – cell-based, HEK293-NOX2, PMA-stimulated, NOX inhibitor project, primary screen (AID 1159). Note: test concentration not given here. Particulars: 45 min, higher = more signal, called active from +8 up or from −8 down.
Assay [9] concerns the target NADPH oxidase 4 (Homo sapiens) (UniProt Q9NPH5). As to the kind of experiment: compounds shifting NOX4 Amplex Red fluorescence – cell-based, HEK293-NOX4, tetracycline-induced, NOX inhibitor project, primary screen (AID 1160). Particulars: HEK293-NOX4, Amplex Red H2O2 fluorescence, 45 min; higher = more signal, called active from +8 up or from −8 down.
The target of assay [10] is NADPH oxidase 5 (Homo sapiens) (UniProt Q96PH1). The assay is described as follows: compounds shifting NOX5 Amplex Red fluorescence – cell-based, HEK293-NOX5, NOX inhibitor project, primary screen (AID 1161). Particulars: HEK293-NOX5, ionomycin, 45 min, higher = more signal.
Assay [11] is described as follows: compound effects on lung adenocarcinoma cell viability – A549, calcein-AM fluorescence, 48 h, basal, profiling panel (AID 1162). Note: test concentration not given here. Particulars: higher = more signal.
Assay [12] can be described thus: compound effects on differentiated 3T3-L1 adipocyte viability – cell-based, 3T3-L1 adipocytes, calcein-AM fluorescence, 48 h, basal, profiling panel (AID 1163). Note: test concentration not given here. Particulars: 3T3-L1 adipocytes viability, higher = more signal.
The nature of assay [13]: compound effects on hepatocellular carcinoma cell viability – HepG2, calcein-AM fluorescence, 48 h, basal, profiling panel (AID 1164). Note: test concentration not given here. Particulars: higher = more signal.
Assay [14] can be described thus: compound effects on multiple myeloma cell viability – MM1S, calcein-AM fluorescence, 48 h, basal, profiling panel (AID 1165).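 Note: viability of MM1S multiple myeloma cells under basal unstimulated conditions; test concentration not given here.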 Particulars: higher = more signal.
Assay [15] is described as follows: calcein-AM signal in unstimulated myeloma cells – cell-based, calcein-AM fluorescence, 48 h, PK04 Diversity Set, profiling panel (AID 1166).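 Note: cells grown under basal conditions without added stimulus; test concentration not given here.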 Particulars: RPMI8226 myeloma viability, higher = more signal.
The nature of assay [16]: JC-1 mitochondrial signal, unstimulated HepG2 cells – cell-based, JC-1 fluorescence, 24 h, 100 nL compound, profiling panel (AID 1167). Note: test concentration not given here. Particulars: HepG2 mitochondrial potential, higher = more signal.
A short description of assay [17]: JC-1 mitochondrial signal, unstimulated adipocytes – cell-based, JC-1 fluorescence, 3T3-L1 adipocytes, 24 h, 100 nL compound, profiling panel (AID 1168). Note: test concentration not given here. Particulars: JC-1 mitochondrial fluorescence, higher = more signal, called active from +8 up or from −8 down.
Assay [18] can be described thus: JC-1 mitochondrial signal, unstimulated myeloma cells – cell-based, JC-1 fluorescence, RPMI8226, 24 h, 100 nL compound, profiling panel (AID 1169). Note: test concentration not given here. Particulars: JC-1 mitochondrial potential fluorescence, higher = more signal.
Assay [19] in a line: JC-1 mitochondrial signal, unstimulated MM1S myeloma – cell-based, JC-1 fluorescence, 24 h, 100 nL compound, profiling panel (AID 1170). Note: test concentration not given here. Particulars: MM1S mitochondrial potential, higher = more signal.
The nature of assay [20]: resazurin metabolic signal in A549 cells – cell-based, resazurin fluorescence, 24 h, PK04 Diversity Set, profiling panel (AID 1171). Note: test concentration not given here. Particulars: A549 viability, higher = more signal, called active from +8 up or from −8 down. Background: The colour change of resazurin is a common sign of viable cells or microbes.

Sequence of NADPH oxidase 2 (Homo sapiens) (P04839 whole entry, looked up): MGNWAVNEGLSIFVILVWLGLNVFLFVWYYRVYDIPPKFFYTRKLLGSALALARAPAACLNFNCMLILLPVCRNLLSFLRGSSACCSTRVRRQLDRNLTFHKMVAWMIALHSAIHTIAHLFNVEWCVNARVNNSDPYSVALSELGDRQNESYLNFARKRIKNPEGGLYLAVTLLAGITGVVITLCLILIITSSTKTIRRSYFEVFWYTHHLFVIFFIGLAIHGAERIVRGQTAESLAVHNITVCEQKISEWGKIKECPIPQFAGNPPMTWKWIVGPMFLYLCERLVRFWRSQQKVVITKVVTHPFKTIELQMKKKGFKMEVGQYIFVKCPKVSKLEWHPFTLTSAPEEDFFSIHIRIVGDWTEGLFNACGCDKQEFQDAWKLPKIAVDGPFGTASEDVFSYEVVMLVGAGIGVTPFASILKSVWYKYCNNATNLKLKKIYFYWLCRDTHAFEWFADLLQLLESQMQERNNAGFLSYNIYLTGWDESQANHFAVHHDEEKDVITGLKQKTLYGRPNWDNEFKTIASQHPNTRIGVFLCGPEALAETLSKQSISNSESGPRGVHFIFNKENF
Sequence of NADPH oxidase 4 (Homo sapiens) (Q9NPH5 whole entry, looked up): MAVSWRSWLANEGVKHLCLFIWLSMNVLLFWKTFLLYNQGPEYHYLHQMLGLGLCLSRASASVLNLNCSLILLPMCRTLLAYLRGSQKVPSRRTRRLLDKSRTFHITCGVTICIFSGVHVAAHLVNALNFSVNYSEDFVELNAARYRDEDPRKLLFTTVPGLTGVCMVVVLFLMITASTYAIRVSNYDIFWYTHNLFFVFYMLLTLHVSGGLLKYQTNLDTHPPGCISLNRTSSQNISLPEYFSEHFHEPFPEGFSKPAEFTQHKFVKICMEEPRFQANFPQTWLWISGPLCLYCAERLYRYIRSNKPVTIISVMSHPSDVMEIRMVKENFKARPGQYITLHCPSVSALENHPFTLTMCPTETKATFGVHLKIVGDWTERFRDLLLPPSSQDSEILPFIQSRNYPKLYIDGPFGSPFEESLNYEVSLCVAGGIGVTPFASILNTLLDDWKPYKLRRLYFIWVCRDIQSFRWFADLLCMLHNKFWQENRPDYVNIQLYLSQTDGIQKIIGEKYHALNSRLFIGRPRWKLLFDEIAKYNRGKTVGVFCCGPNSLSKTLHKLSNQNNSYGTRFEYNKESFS
Sequence of NADPH oxidase 5 (Homo sapiens) (Q96PH1 whole entry, looked up): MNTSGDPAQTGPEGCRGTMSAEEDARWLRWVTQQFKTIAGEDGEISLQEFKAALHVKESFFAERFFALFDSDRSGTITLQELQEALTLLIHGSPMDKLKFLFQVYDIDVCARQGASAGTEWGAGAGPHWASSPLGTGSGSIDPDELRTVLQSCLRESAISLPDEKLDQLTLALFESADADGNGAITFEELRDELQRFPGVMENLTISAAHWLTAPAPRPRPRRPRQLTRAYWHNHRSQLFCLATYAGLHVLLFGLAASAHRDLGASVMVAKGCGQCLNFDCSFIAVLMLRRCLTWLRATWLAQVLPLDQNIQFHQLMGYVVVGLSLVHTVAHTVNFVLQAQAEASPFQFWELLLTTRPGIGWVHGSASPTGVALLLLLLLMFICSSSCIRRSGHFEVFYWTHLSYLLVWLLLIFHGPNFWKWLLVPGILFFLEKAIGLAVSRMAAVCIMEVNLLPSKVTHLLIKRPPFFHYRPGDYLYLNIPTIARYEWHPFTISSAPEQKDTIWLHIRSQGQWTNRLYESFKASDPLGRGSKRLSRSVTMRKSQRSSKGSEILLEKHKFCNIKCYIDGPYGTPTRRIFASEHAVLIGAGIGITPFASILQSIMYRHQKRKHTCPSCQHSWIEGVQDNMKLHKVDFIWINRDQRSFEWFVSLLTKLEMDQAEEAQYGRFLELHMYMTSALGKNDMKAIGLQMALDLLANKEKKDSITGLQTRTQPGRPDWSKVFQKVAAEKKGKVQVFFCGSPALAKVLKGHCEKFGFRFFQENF

For the compound `[N-]=[N+]=Nc1ccccc1[C@H]1OC(c2ccc(OCCCO)cc2)=N[C@@]1(Cc1ccccc1)C(=O)NCC(O)CO` (stereo not given in full), the z-score in assay [1] is 0.348 (inactive); in assay [3], 33.6 (active); in assay [4], 30.4 (active); in [5], 0.849 (inactive); in [6], 8.56 (active); in [7] it was -0.0737. Also, the z-score in assay [8] is -0.455 (inactive); in assay [9], 1.67 (inactive); in assay [10] it was 1.31; in [11] it was -0.761; in assay [12], 0.405; in assay [13], -0.629. Moreover, the z-score in assay [14] is -1.5; in [15], -2.2; in assay [16], 0.854; in assay [17], 0.291 (inactive); in assay [18], -0.925; in assay [19], -1. Moreover, the z-score in assay [20] was -0.949 (inactive). Also, the composite z-score in assay [2] stood at 0.425.

With `C[N+](C)(C)CCCC[C@@H]1NC(=O)[C@@H]2C[C@H](C(=O)NCc3ccc(F)cc3)[C@H](c3ccc(O)cc3)N2C1=O`, the z-score in assay [1] was -0.7 (inactive); in [3] it was 0.936 (inactive); in [4] it was 0.376 (inactive); in assay [5], -1.65 (inactive); in assay [6], 0.104 (inactive); in assay [7], 0.567. The z-score in assay [8] is 0.274 (inactive); in assay [9], 0.22 (inactive); in assay [10], 1.17; in assay [11], 0.993; in assay [12], -0.335; in assay [13], 0.698. In addition, the z-score in assay [14] was 0.481; in assay [15] it was -0.114; in [16], 1.62; in assay [17], -0.41 (inactive); in assay [18], -0.0248; in assay [19], -0.524. Further, the z-score in assay [20] is -0.0894 (inactive). Moreover, the composite z-score in assay [2] is -0.0186.

For the compound `O=C1C[C@@](C(=O)O)(c2ccc([N+](=O)[O-])cc2)[C@@H](c2ccc(CO)cc2)N1C1CCCCC1`, the z-score in [1] is -0.485 (inactive); in [3], 5.95 (inactive); in assay [4] it was 0.732 (inactive); in [5] it was 2.38 (inactive); in [6] it was 0.646 (inactive); in assay [7], 0.197. Further, the z-score in assay [8] was -0.127 (inactive); in [9], -1.27 (inactive); in assay [10], 0.369; in assay [11], 0.903; in assay [12], -0.0886; in [13], -0.28. The z-score in assay [14] was -1.43; in assay [15] it was -2.67; in assay [16], 0.969; in [17], -1.22 (inactive); in assay [18] it was -0.145; in [19], -0.247. In addition, the z-score in assay [20] is 0.361 (inactive). The composite z-score in assay [2] was determined as 0.0984.

For `O=C1O[C@@H](c2ccccc2)[C@@H](c2ccccc2)N2[C@@H](c3ccccc3OCCO)[C@]3(C(=O)Nc4ccc(C#CCCO)cc43)[C@@H](C(=O)NC[C@H](O)c3ccccc3)[C@H]12`, the z-score in [1] is 0.54 (inactive); in [3] it was 1.54 (inactive); in assay [4] it was 0.913 (inactive); in assay [5] it was -1.33 (inactive); in assay [6] it was 1.28 (inactive); in assay [7], -0.471. Further, the z-score in assay [8] is 1.59 (inactive); in [9] it was 0.462 (inactive); in [10] it was 0.689; in assay [11], -0.31; in assay [12], 0.323; in [13], 0.997. Further, the z-score was 0.16 in assay [14]; -0.0269 in [15]; -1.16 in assay [16]; 0.00583 (inactive) in [17]; -0.471 in assay [18]; -0.596 in [19]. Also, the z-score in [20] is 0.682 (inactive). In addition, the composite z-score in assay [2] came to 1.63.

Consider `CN(C)CCCCNC(=O)[C@H]1C[C@H]2C(=O)NCC(=O)N2[C@H]1c1ccc(O)cc1`, for which the z-score is 0.327 (inactive) in [1]; 2.9 (inactive) in assay [3]; 0.552 (inactive) in assay [4]; 0.447 (inactive) in assay [5]; 0.3 (inactive) in [6]; -0.468 in assay [7]. In addition, the z-score in assay [8] was 1.06 (inactive); in assay [9], 1.09 (inactive); in assay [10], 1.18; in assay [11], -0.685; in assay [12], 0.364; in assay [13] it was -0.239. The z-score was 0.34 in assay [14]; -0.0681 in assay [15]; -0.253 in assay [16]; -0.324 (inactive) in [17]; 0.347 in assay [18]; -0.371 in assay [19]. For the same compound, the z-score in [20] is 1.05 (inactive). In [2], the composite z-score was -0.417.
